PubChem BioAssay
Activity calls are given as the source filed them.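 How the source made its calls: active means inhibition at or above 50% relative to wild type and mutant plate controls; inactive means inhibition below 50%.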

Test: inhibitors of Chlamydomonas gravitaxis, primary screen, whole organism, Chlamydomonas reinhardtii, WT vs cilia-less mutant, absorbance, 96-well (AID 463189);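 further: 0% = wild type cc124 cells in DMSO and 100% = ciliumless bld1 mutant cells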
Conditions: OD600 absorbance, 2 days, at 10 µM, hits give high values

inhibition, inactive:
COc1cc(-c2ccc(=O)[nH]n2)ccc1OC(F)F 8.84%
Nc1ncnc2c1ncn2[C@@H]1O[C@H](C(=O)NC2CC2)[C@H](O)C1O (stereo not given in full) 7.98%
Nc1ncn([C@@H]2O[C@H](CO)[C@@H](O)[C@H]2O)c(=O)n1 3.22%
CCN1CCC[C@H]1CNC(=O)c1c(O)c(Cl)cc(Cl)c1OC 0.286%
O=C(N[C@@H](Cc1ccccc1)C(=O)CCl)OCc1ccccc1 0.05%
CC1(C)CCC=[N+]1[O-] 0.394%
CCn1c(=O)c2[nH]c(-c3ccccc3)nc2n(CC)c1=O -1.12%
CCN(c1nc(N)c(C(=O)N=C(N)N)nc1Cl)C(C)C 7.11%
CC(=O)NNC(=O)N1Cc2ccccc2Oc2ccc(Cl)cc21 3.76%
CCCn1c(=O)c2c(ncn2C)n(CCC)c1=O 6.81%
O=C(O)CCC/C=C\C[C@@H]1[C@@H](/C=C/[C@H](O)C2Cc3ccccc3C2)[C@@H](F)C[C@@H]1O -14%
Nc1c2c(nc3ccccc13)CCCC2 -5.5%
Oc1cc(O)cc(/C=C/c2ccc(O)c(O)c2)c1 0.047%
CC(C)[C@@H]1NC(=O)[C@H](CCCCN)NC(=O)[C@@H](Cc2c[nH]c3ccccc23)NC(=O)[C@H](Cc2ccc(O)cc2)NC(=O)[C@H](C)N(C)C(=O)[C@H](Cc2ccccc2)NC1=O 6.6%
CCN1CCC[C@H]1CNC(=O)c1c(OC)ccc(I)c1O 9.9%
COc1cc2c(c(OC)c1OC)-c1ccc(OC)c(=O)cc1[C@@H](NC(C)=O)CC2 4.38%
CN=C(NC#N)NCCSCc1nc[nH]c1C 8.94%
CC(C)Cn1c(=O)n(C)c(=O)c2[nH]cnc21 1.72%
CC(C)NC[C@@H](O)c1ccc(O)c(O)c1 3.12%
O=S(=O)(c1cccc2c(I)cccc12)N1CCCNCC1 -1.51%
CSc1nc(N)c2ncn([C@@H]3O[C@H](COP(=O)(O)OP(=O)(O)OP(=O)(O)O)[C@H](O)C3O)c2n1 (stereo not given in full) -3.46%
OCC1O[C@H](O)C(Cl)C(O)C1O (stereo not given in full) 4.68%
CCCCCC(O)c1cccc(OCc2ccc3ccccc3n2)c1 (stereo not given) 3.99%
COC1(C2=NCCN2)COc2ccccc2O1 (stereo not given) 7.5%
CN=C(NC#N)Nc1ccc(C2=NNC(=O)CC2C)cc1 (stereo not given) -4.34%
O=C(O)c1cc(=O)c2ccc(Cl)cc2[nH]1 4.9%
Cc1c(C)c2c(c(C)c1O)CCC(C)(CN1CCN(c3cc(N4CCCC4)nc(N4CCCC4)n3)CC1)O2 (stereo not given) 6.96%
c1cnc(N2CCN(Cc3ccc4c(c3)OCO4)CC2)nc1 0.952%
CN(C)C(=O)C(CCN1CCC(O)(c2ccc(Cl)cc2)CC1)(c1ccccc1)c1ccccc1 -2.62%
CN1CCCC1CCOC(C)(c1ccccc1)c1ccc(Cl)cc1 (stereo not given) 11.5%
CCCN1C[C@H](CSC)C[C@@H]2c3cccc4[nH]cc(c34)C[C@H]21 5.65%
N#CC(Cc1ccc(O)c(O)c1)C(=O)N1CCc2ccccc21 (stereo not given) 0.886%
CC(C)NC[C@H](O)COc1ccc(CC(N)=O)cc1 -3.21%
NCCCCCCNS(=O)(=O)c1cccc2c(Cl)cccc12 7.85%
CN(C)C(N)=NCCC[C@H](N)C(=O)O 11.1%
CC(C)C[C@H]1C(=O)N2CCC[C@H]2[C@]2(O)O[C@](NC(=O)[C@@H]3C=C4c5cccc6[nH]c(Br)c(c56)C[C@H]4N(C)C3)(C(C)C)C(=O)N12 9.22%
CC(C)NCC(O)c1cc(O)cc(O)c1 (stereo not given) 11.3%
CCCCCCCCCCC/C=C\C(C)(C)/C=C\CCCC(=O)O -1.7%
NC1(C(=O)O)CC1 5.31%
N[C@@H](CC(=O)O)C(=O)O 4.32%
